# Results: PubChem BioAssay (NCI)
# About 83,000 compounds went through this panel and 20% of them were active in at least one assay; those are over-represented in the sample as a whole.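 Percent growth is the endpoint: 0 to 100 indicates growth inhibition (40 means 60% inhibition), 0 means no net growth, and negative values indicate cell death.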 A number with no mark means an inactive call. Activity calls are given as the source filed them.
# System: SK-MEL-2 melanoma
# Experiment: NCI-60 one-dose screen, 48 h (100 = growth as untreated, 0 = no growth, -100 = all killed)
# Settings: 10 µM unless noted
# Description: Growth inhibition of the SK-MEL-2 human tumor cell line is measured as a screen for anti-cancer activity. Cells are grown in 96 well plates and exposed to the test compound for 48 hours. Compounds are tested at a single concentration, which is 10^-5 M for most compounds. The reported endpoint is percent growth (GI% or GIPRCNT), where numbers from 0 - 100% represent growth inhibition, and numbers from -100% - 0 represent cell death. For example, a value of 40 represents 60% growth inhibition. A value of 0 means no net growth occurred over the course of the experiment. A value of -40 indicates 40% of cells at the beginning of the experiment died by the end of the experiment. A value of -100 means all cells are dead at the end of the experiment.
# NCI-60 Human Tumor Cell Lines Screen was performed using the standard one-dose NCI protocol, which is described in more detail at https://dtp.cancer.gov/discovery_development/nci-60/default.htm.
# Compounds with GIPRCNT values below 10 were considered active. Activity score was based on GIPRCNT using the following formula: […]
# Score is 0 for GIPRCNT values of 100 or above, 50 for GIPRCNT values of 0, and 100 for GIPRCNT values of -100.
row,Compound,growth
1,[N-]=[N+]=NC(C(=O)O)c1ccccc1 (stereo not given),99.5%
2,O=C(N/N=C/c1ccc(N(CCCl)CCCl)cc1)c1cc(=O)[nH]c(=O)[nH]1,109%
3,CC(=O)N(C)C1=Nc2ccc(Cl)cc2C(c2ccccc2)=[N+]([O-])C1,95.8%
4,C[C@]12CCC(=O)CC1CC[C@@H]1C2CC[C@@]2(C)C1CC[C@@H]2OC(=O)CC[Se][Se]CCC(=O)O[C@H]1CCC2[C@@H]3CCC4CC(=O)CC[C@]4(C)C3CC[C@@]21C (stereo not given in full),98.4%
5,CC1(CF)NC(=O)NC1=O (stereo not given),121%
6,CC1(C)N=C(N)N=C(N)N1c1ccc(CCCCc2ccc(S(=O)(=O)F)cc2)c(Cl)c1,30.6%
7,O=[N+]([O-])c1cccc([As]=[As]c2cccc([N+](=O)[O-])c2)c1 (stereo not given),-91.4% (active)
8,O=C(CCl)NCNC(=O)CCl,90.4%
9,CC1(C)N=C(N)N=C(N)N1c1ccc(OCCCCOc2ccc(S(=O)(=O)F)cc2)c(Cl)c1,38.6%
10,CC(=O)C1CCC2C3CC=C4CC(OC(=O)Cc5ccc(N(CCCl)CCCl)cc5)CCC4(C)C3CCC12C (stereo not given),106%
11,Cc1cccc(N=C2c3cc([N+](=O)[O-])ccc3-c3c2cc([N+](=O)[O-])cc3[N+](=O)[O-])c1,12.1%
12,C[C@@H]1O[C@@H](O[C@H]2CC[C@@]3(C)[C@H](CCC4[C@@H]3C(O)C[C@]3(C)[C@@H](c5ccc(=O)oc5)CC[C@]43O)C2)[C@H](O)[C@H](O)[C@H]1O (stereo not given in full),-81% (active)
13,Cc1ccc(C(=O)C2CN(C)CCC2(O)c2ccc(C)cc2)cc1 (stereo not given),124%
14,C[C@]12CC[C@@H]3C4=C(CC[C@H]3[C@@H]1CC[C@@H]2O)CC(=O)CC4,127%
15,C=CCc1ccc(OC(=O)Cc2ccccc2)c(OC)c1,80.6%
16,CC(=O)N1N=C(c2ccccc2)CC1c1sc(N(CCCl)CCCl)nc1Cl (stereo not given),87.1%
17,COc1ccc(C2=NN(c3ccccc3)C(c3sc(N(CCCl)CCCl)nc3Cl)C2)cc1 (stereo not given),91.3%
18,CC(C)(NC(=O)c1nn(CCCCCF)c2ccccc12)c1ccccc1,87%
19,CC1CC=CCC12C(=O)NC(=S)NC2=O (stereo not given),131%
20,O=C(O)c1nn(Cc2ccc(Cl)cc2)c2ccccc12,114%

row,Compound,growth
1,Oc1c(Br)cc(Br)cc1Br.[Cu+2],95.3%
2,O=CN1N=C(c2ccc3c(c2)OCO3)CC1c1sc(N(CCCl)CCCl)nc1Cl (stereo not given),92.9%
3,CC(N)Cc1ccc(O)cc1 (stereo not given),94.8%
4,NC(=O)OCC(CO)(c1ccccc1)c1ccccc1,110%
5,CC12CCC(=O)C=C1CCC1C2CCC2(C)C(C(=O)COC(=O)Cc3ccc(N(CCCl)CCCl)cc3)CCC12 (stereo not given),20.6%
6,S=P(Nc1ccccc1)(Nc1ccccc1)c1ccccc1,105%
7,Nc1cccc2c1Oc1ccccc1O2,98%
8,CCC[CH2][Sn]([CH2]CCC)([CH2]CCC)[O]C(=O)c1ccc(Cl)cc1Cl,-73.6% (active)
9,O=S(=O)(F)c1ncnc2nc[nH]c12,85.8%
10,COc1ccc(-c2ccc(OC)c(OC)c2OC)cc1,24%
11,COC1=CC(=O)OC(CCc2ccc3c(c2)OCO3)C1 (stereo not given),97.4%
12,CCOc1c(Cl)cc(CNC(C)C(O)c2ccccc2)cc1OC (stereo not given),72.7%
13,CC(=O)Nc1ccc(Cc2ccc(NC(C)=O)cc2)cc1,125%
14,CC12CCC(=O)C=C1C(O)CC1C2CCC2(C)C(O)CCC12 (stereo not given),105%
15,Cc1ccccc1O,109%
16,N#Cc1ncc(/N=C/c2ccc(N(CCCl)CCCl)cc2)s1,57%
17,CC(=O)[O][Hg][c]1nc2c(c(=O)n(C)c(=O)n2C)n1C,98.6%
18,CN(C)P1(N(C)C)=NP(N(C)C)(N(C)C)=NP(N(C)C)(N(C)C)=N1,98.2%
19,Fc1ccc(C2=NN(c3ccccc3)C(c3sc(N(CCCl)CCCl)nc3Cl)C2)cc1 (stereo not given),84.5%
20,ClCCN(CCCl)c1ccc(C=NCCc2c[nH]c3ccccc23)cc1,125%
